Bioassay records (PubChem)
B2AR arrestin – beta2AR (human) beta-arrestin recruitment activity; Potency, µM (titrated, usually from 46.1 µM), for the others: at the top dose activation, hits mostly activators; P07550; beta-arrestin recruitment to beta2AR, cell-based reporter; 330,000 tested, 0.02% active;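 note: potency is the fitted concentration of half-maximal effect; 0% = DMSO controls and full agonism = EC100 isoproterenol or metaproterenol; nearly all actives have a fitted effect of over 65% in size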
Target sequence (P07550 whole entry, looked up): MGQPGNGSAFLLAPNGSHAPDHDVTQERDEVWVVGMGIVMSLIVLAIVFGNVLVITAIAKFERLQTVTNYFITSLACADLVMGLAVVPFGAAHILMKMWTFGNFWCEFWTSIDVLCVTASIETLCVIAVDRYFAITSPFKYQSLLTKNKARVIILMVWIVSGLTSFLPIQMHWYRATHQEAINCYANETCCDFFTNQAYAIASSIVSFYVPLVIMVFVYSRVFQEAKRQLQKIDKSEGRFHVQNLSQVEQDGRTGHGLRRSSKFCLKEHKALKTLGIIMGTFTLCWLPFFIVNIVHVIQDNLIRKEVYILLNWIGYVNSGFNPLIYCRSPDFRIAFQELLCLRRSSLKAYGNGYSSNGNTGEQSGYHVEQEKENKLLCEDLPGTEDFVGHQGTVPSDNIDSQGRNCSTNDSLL
ELG1 DNA repair – blocks ELG1-dependent DNA repair in HEK293T cells | HEK293T ELG1-luciferase reporter, luminescence, 16 h; DNA damage induced by 5-fluorouridine | Potency, µM (highest dose often 46.1 µM), without a hit: top-dose activity change, negative = inhibition, usual class: inhibitors | 330,000 tested, 2.3% active | AID 504467; note: potency is the fitted concentration of half-maximal effect; nearly all actives have a fitted effect of over 55% in size
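Overnight (16 hr) co-exposure of 2,000 cells/well to 5-fluorouridine and compound at 37 °C preceded detection. Luciferase was quantified via ONE-Glo luminescence; loss of signal denotes inhibition.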
VP16 counter – Gal4-VP16 reporter inhibition counter-screen | Potency, µM (top dose mostly 53.6 µM), for the others: at the top dose activity, negative = inhibition, usual class: inhibitors | Drosophila S2 Gal4-VP16 UAS-luciferase, luminescence, 20 h | 310,000 tested, 3.5% active;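 note: Gal4-VP16 expression switched on by copper sulfate through the metallothionein promoter; potency is the fitted concentration of half-maximal effect; nearly all actives have a fitted effect of over 50% in size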
RORgamma inh – blocks mouse ROR gamma transcriptional activity | P51450 | Drosophila S2 Gal4-RORgamma UAS-luciferase reporter, 20 h | Potency, µM (series often up to 53.6 µM), for inactives: at the top dose activity change, negative = inhibition, usual class: inhibitors | 310,000 tested, 5.4% active | AID 2551; note: potency is the fitted concentration of half-maximal effect; nearly all actives have a fitted effect of over 60% in size
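Drosophila Schneider cells stably carrying a metallothionein-driven Gal4 DBD–ROR gamma fusion and a UAS-Photinus luciferase reporter were exposed to compound for 1 hr, then induced with copper sulfate (700 uM final) for 20 hr at ambient temperature before luminescence reading.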
TSHR antagonist – human thyrotropin receptor antagonism; P16473; TSHR-expressing cells, TSH-stimulated cAMP HTRF, 2 h; stronger effect = lower value; activity change, negative = inhibition, % at 11.5 µM; 330,000 tested, 0.2% active; AID 504810;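 active = activity change below a set negative limit, meaning inhibition stronger than a set level, cut at about -70% in these data; inconclusive = activity change between two set negative limits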
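Inhibition of cAMP made by TSHR-expressing cells under TSH stimulation (4nM final, EC80; 2 h, 37 deg C) is quantified with a one-step lysis HTRF kit, anti-cAMP cryptate versus cAMP-d2.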
* marks the source's active call; other numbers are inactive results; [ ] = remark or other dose. Most compounds without a hit are left out; they make up all but 7.5% or so of the library. Unless noted, calls come from the whole dose curve; as a rule, active = well fitted curve in the direction sought with a large enough effect; inconclusive = small, poorly fitted or top-dose-only effect, or another doubt; inactive = no such curve, though single readings can be large; an effect the other way counts as inactive or inconclusive. Unless noted, % is set by controls: 0 for no effect and ±100 for the full control effect.

What do the screens show for `O=C(Nc1ccc(CN2CCS(=O)(=O)CC2)cc1)c1ccc(Cl)cc1`?
B2AR arrestin: 0%; ELG1 DNA repair: 10µM*; VP16 counter: -5%; RORgamma inh: 33%; TSHR antagonist: -4

How did C=C(C)CNC(=S)N/N=C(\C)c1ccc(Cl)s1 do in these assays?
B2AR arrestin: -1%; ELG1 DNA repair: -17%; VP16 counter: 2.8µM*; RORgamma inh: 0.89µM*; TSHR antagonist: 1

Results for CC(Sc1nc2cc([N+](=O)[O-])ccc2n1-c1cccc(C(F)(F)F)c1)C(=O)NC(N)=O (stereo not given) ?
B2AR arrestin: -1%; ELG1 DNA repair: 1%; VP16 counter: 20µM*; RORgamma inh: 13µM*; TSHR antagonist: -8

What do the screens show for `CCC(C)(C)c1nnc(NC(=O)c2cccc([N+](=O)[O-])c2)s1`?
B2AR arrestin: 1%; ELG1 DNA repair: inconclusive; VP16 counter: inconclusive; RORgamma inh: 13µM*; TSHR antagonist: -5

What do the screens show for `Fc1ccc(/C=N/NC(=S)Nc2cccnc2)cc1`?
B2AR arrestin: inconclusive; ELG1 DNA repair: 5%; VP16 counter: 0.35µM*; RORgamma inh: 4.5µM*; TSHR antagonist: -3

How did CCCCC[C@H](O)/C=C/[C@H]1OC(O)C[C@H](O)[C@@H]1C/C=C\CCCC(=O)O (stereo not given in full) do in these assays?
VP16 counter: 6%; RORgamma inh: 4%

What do the screens show for `CC(OC(=O)c1cccs1)C(=O)NCCc1ccccc1` (stereo not given)?
B2AR arrestin: 0%; ELG1 DNA repair: 2%; VP16 counter: 25%; RORgamma inh: -3%; TSHR antagonist: -6

How did COc1ccc(NS(=O)(=O)c2ccc3nc(COc4ccc5ccccc5c4)[nH]c3c2)cc1 do in these assays?
B2AR arrestin: 3%; ELG1 DNA repair: 23µM*; VP16 counter: -18%; RORgamma inh: -13%; TSHR antagonist: 20

What do the screens show for `O=C(O)CC/C(=C\c1cc([N+](=O)[O-])ccc1Cl)c1nc2ccccc2s1`?
B2AR arrestin: -1%; ELG1 DNA repair: 3%; VP16 counter: 2%; RORgamma inh: 3%; TSHR antagonist: -14

What do the screens show for `Cc1nnc2sc(-c3csc4c3CCCC4)nn12`?
B2AR arrestin: 0%; ELG1 DNA repair: inconclusive; VP16 counter: 1%; RORgamma inh: -35%; TSHR antagonist: 4

How did COc1cc(C(c2c(C)[nH][nH]c2=O)c2c(C)[nH][nH]c2=O)ccc1OCc1ccc([N+](=O)[O-])cc1 do in these assays?
B2AR arrestin: 0%; ELG1 DNA repair: inconclusive; VP16 counter: inconclusive; RORgamma inh: 6.3µM*; TSHR antagonist: -11

What do the screens show for `COc1cc2c(cc1OC)C(C)N(C(=O)c1sccc1C)CC2` (stereo not given)?
B2AR arrestin: 0%; ELG1 DNA repair: -1%; VP16 counter: 1%; RORgamma inh: inconclusive; TSHR antagonist: -10

What do the screens show for `COc1ccc(C(=O)Nc2cccc(C(=O)N/N=C/c3ccc(OC)cc3OC)c2)cc1`?
B2AR arrestin: 0%; ELG1 DNA repair: inconclusive; VP16 counter: 14µM*; RORgamma inh: 10µM*; TSHR antagonist: -8

Results for Cc1ccc(S(=O)(=O)N(Cc2n[nH]c(=S)n2-c2ccccc2)c2ccccc2)cc1 ?
B2AR arrestin: 0%; ELG1 DNA repair: -3%; VP16 counter: -4%; RORgamma inh: inconclusive; TSHR antagonist: -7

What do the screens show for `Cc1ccc(-c2n[nH]c(=S)n2/N=C/c2ccc(C)s2)cc1`?
B2AR arrestin: -1%; ELG1 DNA repair: -6%; VP16 counter: 7.1µM*; RORgamma inh: 3.2µM*; TSHR antagonist: 6

Results for Cc1cc(C(=O)N/N=C/c2cccc3ccccc23)c(C)o1 ?
B2AR arrestin: 0%; ELG1 DNA repair: 30%; VP16 counter: -5%; RORgamma inh: inconclusive; TSHR antagonist: -1

How did O=C(NC(=S)NCCC1=CCCCC1)c1ccc(Br)o1 do in these assays?
B2AR arrestin: 0%; ELG1 DNA repair: inconclusive; VP16 counter: inconclusive; RORgamma inh: 4.5µM*; TSHR antagonist: 0

What do the screens show for `CCc1nc(SCC(=O)N2CC(=O)Nc3ccccc32)c2c(C)c(C)sc2n1`?
B2AR arrestin: 0%; ELG1 DNA repair: 23µM*; VP16 counter: 0%; RORgamma inh: -3%; TSHR antagonist: -8

What do the screens show for `CC(=O)c1cccc(CN2CCCCC2C(=O)Nc2ccc(Oc3ccccc3)nc2)c1` (stereo not given)?
B2AR arrestin: 0%; ELG1 DNA repair: -5%; VP16 counter: -4%; RORgamma inh: 4%; TSHR antagonist: -11

Results for COC(=O)c1ccc(C(NC(=O)OCc2ccccc2)/C(=C/[C@@H](C)C(=O)N(C)C)c2cccnc2)cc1 (stereo not given in full) ?
VP16 counter: -9%; RORgamma inh: 1%

Results for CC(=O)c1cccc(NC(=O)c2noc3c2CCc2ccccc2-3)c1 ?
B2AR arrestin: 1%; ELG1 DNA repair: inconclusive; VP16 counter: 2.2µM*; RORgamma inh: 0.71µM*; TSHR antagonist: -20

How did CCOc1ccc(CNC(=S)N/N=C\c2ccc([N+](=O)[O-])cc2)cc1 do in these assays?
B2AR arrestin: inconclusive; ELG1 DNA repair: -17%; VP16 counter: 2.8µM*; RORgamma inh: 1.3µM*; TSHR antagonist: 6

Results for COc1ccc(/C=C2\SC(=S)N(CCCC(=O)NNC(=O)c3ccccc3O)C2=O)cc1 ?
B2AR arrestin: 0%; ELG1 DNA repair: inconclusive; VP16 counter: 1.6µM*; RORgamma inh: 0.71µM*; TSHR antagonist: 4

Results for Cc1noc(C)c1C(=O)N1CCC2(CCN(C(=O)NC(C)C)CC2)CC1 ?
VP16 counter: -10%; RORgamma inh: -2%

Results for COc1ccccc1Nc1nn2c(=O)c3ccc(C(=O)N4CCC(C)CC4)cc3nc2s1 ?
B2AR arrestin: 0%; ELG1 DNA repair: 15µM*; VP16 counter: -10%; RORgamma inh: -5%; TSHR antagonist: -4

What do the screens show for `CN(C(=O)c1cccc(NC(=O)C2CCN(C(=O)OC(C)(C)C)CC2)c1)C1CCCCC1`?
B2AR arrestin: -1%; ELG1 DNA repair: 23µM*; TSHR antagonist: -16

Results for CC(=O)c1c(C)[nH]c(C(=O)N2CCN(c3ccc(F)cc3)CC2)c1C ?
B2AR arrestin: 0%; ELG1 DNA repair: -8%; VP16 counter: -8%; RORgamma inh: -18%; TSHR antagonist: -14
